# From paper PMC7862700, “An all-to-all approach to the identification of sequence-specific readers for epigenetic DNA modifications on cytosine”
# Tests used:
# Test in all cases: DAPPL (digital affinity profiling via proximity ligation, sequencing); 10 mM Tris-HCl pH 7.5, 50 mM NaCl, 1 mM DTT, 4% glycerol, room temperature, 30 min; GST-TFs on glutathione beads, 16-mer random dsDNA library, 0.1% formaldehyde crosslink after washing; high values mean tight binding
# FLI1 = target: T1, FLI1 (Homo sapiens, UniProt Q01543 1-452); settings: protein: recombinant; tags: N-terminal GST; dsDNA, one strand shown
# T1 sequence: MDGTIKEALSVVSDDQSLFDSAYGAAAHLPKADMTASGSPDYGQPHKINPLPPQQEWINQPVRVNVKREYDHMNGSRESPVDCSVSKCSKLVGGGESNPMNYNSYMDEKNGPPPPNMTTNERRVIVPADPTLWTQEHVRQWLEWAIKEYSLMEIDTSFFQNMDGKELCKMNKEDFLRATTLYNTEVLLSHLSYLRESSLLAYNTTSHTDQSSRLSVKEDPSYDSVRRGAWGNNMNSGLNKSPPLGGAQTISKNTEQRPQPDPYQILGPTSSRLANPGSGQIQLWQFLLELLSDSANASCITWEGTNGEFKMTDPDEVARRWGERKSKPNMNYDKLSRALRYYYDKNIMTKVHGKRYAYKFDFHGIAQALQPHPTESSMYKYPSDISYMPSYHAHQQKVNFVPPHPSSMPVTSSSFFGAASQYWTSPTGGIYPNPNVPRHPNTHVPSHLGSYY
# In short: (§1)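 GST fusions of human transcription factors were expressed in yeast and captured with glutathione beads. Once given DNA barcodes and pooled alongside a tag-only sample, they were incubated for 30 min at room temperature with 200 nmole of a random double-stranded 16-mer DNA library in Tris/NaCl/DTT/glycerol buffer, then washed, crosslinked (0.1% formaldehyde), proximity-ligated, PCR-amplified and sequenced on an Illumina NextSeq500. The binding signal of each hexamer is its read frequency for a factor divided by its frequency for the tag-only sample.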
# ELK1 = target: T2, ELK1 (Homo sapiens, UniProt P19419 1-428); settings: protein: recombinant; tags: N-terminal GST; dsDNA, one strand shown
# T2 sequence: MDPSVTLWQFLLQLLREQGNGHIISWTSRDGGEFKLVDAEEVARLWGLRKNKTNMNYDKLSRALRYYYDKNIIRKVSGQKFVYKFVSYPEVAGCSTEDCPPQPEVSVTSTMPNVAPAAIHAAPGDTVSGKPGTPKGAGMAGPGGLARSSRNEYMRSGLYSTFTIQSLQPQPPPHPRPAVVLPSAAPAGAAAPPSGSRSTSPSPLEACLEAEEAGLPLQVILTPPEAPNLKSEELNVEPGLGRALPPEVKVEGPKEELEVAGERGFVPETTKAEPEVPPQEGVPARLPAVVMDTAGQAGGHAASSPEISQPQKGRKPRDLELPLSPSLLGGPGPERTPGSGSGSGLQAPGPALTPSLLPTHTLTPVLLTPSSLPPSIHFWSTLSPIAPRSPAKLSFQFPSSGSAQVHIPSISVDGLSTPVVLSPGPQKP
# In short: as §1
# GABPA = target: T3, GABPA (Homo sapiens, UniProt Q06546 1-454); settings: protein: recombinant; tags: N-terminal GST; dsDNA, one strand shown
# T3 sequence: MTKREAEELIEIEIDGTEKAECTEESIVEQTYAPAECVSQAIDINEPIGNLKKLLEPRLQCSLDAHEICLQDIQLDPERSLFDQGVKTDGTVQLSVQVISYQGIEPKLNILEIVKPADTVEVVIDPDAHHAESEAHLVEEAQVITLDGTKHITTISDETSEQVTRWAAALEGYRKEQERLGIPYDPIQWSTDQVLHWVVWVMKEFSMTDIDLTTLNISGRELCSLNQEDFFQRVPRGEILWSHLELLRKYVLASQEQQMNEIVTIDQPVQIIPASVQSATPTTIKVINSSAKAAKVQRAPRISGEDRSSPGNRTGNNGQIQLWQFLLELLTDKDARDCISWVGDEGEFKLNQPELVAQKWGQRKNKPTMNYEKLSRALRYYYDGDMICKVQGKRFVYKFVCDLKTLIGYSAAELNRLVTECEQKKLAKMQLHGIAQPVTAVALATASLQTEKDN
# In short: as §1
# ERG = target: T4, ERG (Homo sapiens, UniProt P11308 1-479); settings: protein: recombinant; tags: N-terminal GST; dsDNA, one strand shown
# T4 sequence: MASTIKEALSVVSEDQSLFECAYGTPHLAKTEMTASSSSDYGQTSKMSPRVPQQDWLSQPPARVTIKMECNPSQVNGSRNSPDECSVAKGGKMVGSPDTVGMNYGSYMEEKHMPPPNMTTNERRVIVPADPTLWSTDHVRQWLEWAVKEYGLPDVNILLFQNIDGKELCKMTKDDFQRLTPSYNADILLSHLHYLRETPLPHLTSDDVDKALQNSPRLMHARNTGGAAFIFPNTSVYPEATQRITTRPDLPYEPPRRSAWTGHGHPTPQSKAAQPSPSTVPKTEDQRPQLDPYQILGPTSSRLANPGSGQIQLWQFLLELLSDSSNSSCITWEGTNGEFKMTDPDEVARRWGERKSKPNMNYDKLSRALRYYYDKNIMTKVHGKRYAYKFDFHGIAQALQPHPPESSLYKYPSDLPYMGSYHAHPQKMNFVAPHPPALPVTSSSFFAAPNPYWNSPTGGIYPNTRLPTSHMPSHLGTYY
# In short: as §1
# ELF1 = ELF1 (Homo sapiens, UniProt P32519 1-619); settings: protein: recombinant; tags: N-terminal GST; dsDNA, one strand shown
# In short: as §1
# EHF = target: T5, EHF (Homo sapiens, UniProt Q9NZC4 1-300); settings: protein: recombinant; tags: N-terminal GST; dsDNA, one strand shown
# T5 sequence: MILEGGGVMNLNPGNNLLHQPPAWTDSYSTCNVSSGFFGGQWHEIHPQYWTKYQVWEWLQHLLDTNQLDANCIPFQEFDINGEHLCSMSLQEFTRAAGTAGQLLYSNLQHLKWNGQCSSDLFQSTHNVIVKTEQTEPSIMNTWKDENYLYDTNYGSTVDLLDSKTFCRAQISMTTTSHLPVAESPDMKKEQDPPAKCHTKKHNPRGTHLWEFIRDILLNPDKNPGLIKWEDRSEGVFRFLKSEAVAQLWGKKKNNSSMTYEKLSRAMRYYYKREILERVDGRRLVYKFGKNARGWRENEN
# In short: as §1
# SPI1 = SPI1 (Homo sapiens, UniProt P17947 1-270); settings: protein: recombinant; tags: N-terminal GST; dsDNA, one strand shown
# In short: as §1
# SPIB = SPIB (Homo sapiens, UniProt Q01892 1-262); settings: protein: recombinant; tags: N-terminal GST; dsDNA, one strand shown
# In short: as §1
# FEV = target: T6, FEV (Homo sapiens, UniProt Q99581 1-238); settings: protein: recombinant; tags: N-terminal GST; dsDNA, one strand shown
# T6 sequence: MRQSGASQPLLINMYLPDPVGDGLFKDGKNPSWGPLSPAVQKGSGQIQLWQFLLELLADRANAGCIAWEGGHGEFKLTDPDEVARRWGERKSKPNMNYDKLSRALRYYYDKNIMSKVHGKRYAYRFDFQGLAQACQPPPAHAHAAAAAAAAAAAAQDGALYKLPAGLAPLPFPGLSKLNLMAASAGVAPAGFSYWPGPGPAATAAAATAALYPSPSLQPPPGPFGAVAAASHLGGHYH
# In short: as §1
# ETV5 = ETV5 (Homo sapiens, UniProt P41161 1-510); settings: protein: recombinant; tags: N-terminal GST; dsDNA, one strand shown
# In short: as §1
# HSF1 = HSF1 (Homo sapiens, UniProt Q00613 1-529); settings: protein: recombinant; tags: N-terminal GST; chain copies: 3; dsDNA, one strand shown
# In short: as §1
# SPIC = target: T7, SPIC (Homo sapiens, UniProt Q8N5J4 1-248); settings: protein: recombinant; tags: N-terminal GST; dsDNA, one strand shown
# T7 sequence: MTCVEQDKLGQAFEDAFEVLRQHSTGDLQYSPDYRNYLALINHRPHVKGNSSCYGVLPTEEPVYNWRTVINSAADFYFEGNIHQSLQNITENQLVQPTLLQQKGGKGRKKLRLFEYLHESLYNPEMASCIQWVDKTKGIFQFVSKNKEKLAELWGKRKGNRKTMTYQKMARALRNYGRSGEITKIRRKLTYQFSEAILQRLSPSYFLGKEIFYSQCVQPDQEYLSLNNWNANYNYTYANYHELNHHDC
# In short: as §1
# ELF4 = ELF4 (Homo sapiens, UniProt Q99607 1-663); settings: protein: recombinant; tags: N-terminal GST; dsDNA, one strand shown
# In short: as §1
# ELK4 = target: T8, ELK4 (Homo sapiens, UniProt P28324-2 1-405); settings: protein: recombinant; tags: N-terminal GST; dsDNA, one strand shown
# T8 sequence: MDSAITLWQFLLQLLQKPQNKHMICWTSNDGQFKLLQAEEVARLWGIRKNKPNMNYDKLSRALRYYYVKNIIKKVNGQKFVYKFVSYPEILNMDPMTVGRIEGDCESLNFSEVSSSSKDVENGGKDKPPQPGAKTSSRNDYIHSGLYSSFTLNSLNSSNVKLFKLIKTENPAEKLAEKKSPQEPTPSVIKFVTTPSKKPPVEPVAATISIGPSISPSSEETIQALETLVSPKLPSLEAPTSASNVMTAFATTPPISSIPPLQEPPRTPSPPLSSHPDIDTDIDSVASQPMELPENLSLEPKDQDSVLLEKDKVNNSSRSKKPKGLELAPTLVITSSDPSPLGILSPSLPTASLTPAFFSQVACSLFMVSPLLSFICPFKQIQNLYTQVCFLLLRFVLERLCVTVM
# In short: as §1
# ETV2 = target: T9, ETV2 (Homo sapiens, UniProt O00321 1-342); settings: protein: recombinant; tags: N-terminal GST; dsDNA, one strand shown
# T9 sequence: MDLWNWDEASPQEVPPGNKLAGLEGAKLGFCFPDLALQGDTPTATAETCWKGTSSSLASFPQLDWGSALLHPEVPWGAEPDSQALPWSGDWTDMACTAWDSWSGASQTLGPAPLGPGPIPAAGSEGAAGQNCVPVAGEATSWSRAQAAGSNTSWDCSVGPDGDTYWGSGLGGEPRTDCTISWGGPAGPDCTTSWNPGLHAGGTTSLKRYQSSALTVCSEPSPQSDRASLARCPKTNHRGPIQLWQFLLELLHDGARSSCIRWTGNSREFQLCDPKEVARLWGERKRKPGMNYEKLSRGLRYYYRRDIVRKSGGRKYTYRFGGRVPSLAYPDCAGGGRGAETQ
# In short: as §1
# ELF3 = target: T10, ELF3 (Homo sapiens, UniProt P78545 1-371); settings: protein: recombinant; tags: N-terminal GST; dsDNA, one strand shown
# T10 sequence: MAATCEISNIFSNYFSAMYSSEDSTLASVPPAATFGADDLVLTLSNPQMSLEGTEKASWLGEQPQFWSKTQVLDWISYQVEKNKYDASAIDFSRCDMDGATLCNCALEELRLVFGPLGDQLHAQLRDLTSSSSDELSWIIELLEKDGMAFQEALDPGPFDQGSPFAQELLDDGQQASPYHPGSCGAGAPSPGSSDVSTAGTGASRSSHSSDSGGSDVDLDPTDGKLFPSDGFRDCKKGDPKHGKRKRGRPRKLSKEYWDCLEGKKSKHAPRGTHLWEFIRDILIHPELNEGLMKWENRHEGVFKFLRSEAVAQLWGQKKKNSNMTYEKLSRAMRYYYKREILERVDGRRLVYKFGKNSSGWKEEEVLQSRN
# In short: as §1
# ETV1 = ETV1 (Homo sapiens, UniProt P50549 1-477); settings: protein: recombinant; tags: N-terminal GST; dsDNA, one strand shown
# In short: as §1
# ETV1, sequence (P50549 whole entry): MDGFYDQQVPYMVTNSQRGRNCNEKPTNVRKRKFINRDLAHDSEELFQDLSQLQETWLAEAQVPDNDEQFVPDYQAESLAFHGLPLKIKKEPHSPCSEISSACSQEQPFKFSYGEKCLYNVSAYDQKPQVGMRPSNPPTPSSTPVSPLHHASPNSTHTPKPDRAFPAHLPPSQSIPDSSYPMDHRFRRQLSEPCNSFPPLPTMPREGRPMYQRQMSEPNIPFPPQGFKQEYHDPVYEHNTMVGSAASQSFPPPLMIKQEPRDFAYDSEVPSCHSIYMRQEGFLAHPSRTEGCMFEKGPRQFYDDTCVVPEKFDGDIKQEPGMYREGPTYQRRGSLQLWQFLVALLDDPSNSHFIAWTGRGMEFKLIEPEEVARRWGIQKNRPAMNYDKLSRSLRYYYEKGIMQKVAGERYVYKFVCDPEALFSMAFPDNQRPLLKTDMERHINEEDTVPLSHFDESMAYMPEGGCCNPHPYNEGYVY
# ETV5, sequence (P41161 whole entry): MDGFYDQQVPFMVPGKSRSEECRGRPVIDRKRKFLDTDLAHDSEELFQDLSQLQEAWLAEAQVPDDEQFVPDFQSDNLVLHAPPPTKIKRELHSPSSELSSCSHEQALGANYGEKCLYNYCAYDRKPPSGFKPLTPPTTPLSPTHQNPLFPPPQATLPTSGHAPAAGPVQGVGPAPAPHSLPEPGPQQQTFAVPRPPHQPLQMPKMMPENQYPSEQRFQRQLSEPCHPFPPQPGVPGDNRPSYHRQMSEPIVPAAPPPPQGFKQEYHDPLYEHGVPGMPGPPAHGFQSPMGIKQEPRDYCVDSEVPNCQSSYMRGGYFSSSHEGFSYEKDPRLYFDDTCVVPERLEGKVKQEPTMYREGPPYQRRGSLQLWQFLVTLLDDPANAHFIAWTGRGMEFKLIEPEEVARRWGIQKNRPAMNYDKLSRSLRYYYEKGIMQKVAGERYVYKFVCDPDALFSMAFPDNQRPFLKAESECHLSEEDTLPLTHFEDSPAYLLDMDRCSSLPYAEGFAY
# ELF1, sequence (P32519 whole entry): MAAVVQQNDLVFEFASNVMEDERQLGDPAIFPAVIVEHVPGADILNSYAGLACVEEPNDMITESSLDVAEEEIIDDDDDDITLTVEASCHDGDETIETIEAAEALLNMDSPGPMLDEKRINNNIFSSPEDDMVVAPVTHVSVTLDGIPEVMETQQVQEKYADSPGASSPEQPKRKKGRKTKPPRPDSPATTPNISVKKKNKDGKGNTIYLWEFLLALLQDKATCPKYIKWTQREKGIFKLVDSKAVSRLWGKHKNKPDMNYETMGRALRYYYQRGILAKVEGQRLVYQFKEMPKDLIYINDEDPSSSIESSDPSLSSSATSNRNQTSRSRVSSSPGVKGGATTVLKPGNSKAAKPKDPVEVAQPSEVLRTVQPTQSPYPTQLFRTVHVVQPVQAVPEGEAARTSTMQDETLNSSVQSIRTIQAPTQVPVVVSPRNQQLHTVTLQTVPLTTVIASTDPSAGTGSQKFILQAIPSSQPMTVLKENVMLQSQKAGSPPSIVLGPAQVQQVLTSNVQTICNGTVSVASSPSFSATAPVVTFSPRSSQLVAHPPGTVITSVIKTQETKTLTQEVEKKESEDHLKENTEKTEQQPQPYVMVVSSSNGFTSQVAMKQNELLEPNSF
# HSF1, sequence (Q00613 whole entry): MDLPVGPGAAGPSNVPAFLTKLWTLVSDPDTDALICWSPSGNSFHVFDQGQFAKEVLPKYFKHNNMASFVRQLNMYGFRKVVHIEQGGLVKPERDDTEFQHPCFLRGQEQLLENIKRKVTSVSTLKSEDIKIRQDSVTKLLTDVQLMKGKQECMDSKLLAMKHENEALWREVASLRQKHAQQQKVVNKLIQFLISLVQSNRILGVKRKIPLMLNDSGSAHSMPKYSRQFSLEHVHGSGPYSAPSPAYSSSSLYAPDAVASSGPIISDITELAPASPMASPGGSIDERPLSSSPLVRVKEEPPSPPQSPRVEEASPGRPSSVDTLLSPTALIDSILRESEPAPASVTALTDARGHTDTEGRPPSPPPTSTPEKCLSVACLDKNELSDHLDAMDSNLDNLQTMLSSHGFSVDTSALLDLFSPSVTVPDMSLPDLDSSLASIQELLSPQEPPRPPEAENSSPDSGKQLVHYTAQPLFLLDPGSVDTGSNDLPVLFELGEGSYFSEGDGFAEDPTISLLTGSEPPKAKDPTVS
# SPIB, sequence (Q01892 whole entry): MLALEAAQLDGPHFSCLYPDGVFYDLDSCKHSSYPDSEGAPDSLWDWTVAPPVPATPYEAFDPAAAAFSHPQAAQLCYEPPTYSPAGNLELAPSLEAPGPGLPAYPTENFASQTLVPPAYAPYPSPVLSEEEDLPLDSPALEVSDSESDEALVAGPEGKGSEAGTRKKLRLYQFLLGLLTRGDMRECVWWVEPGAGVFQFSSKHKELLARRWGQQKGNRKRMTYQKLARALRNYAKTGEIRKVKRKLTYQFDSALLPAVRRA
# ELF4, sequence (Q99607 whole entry): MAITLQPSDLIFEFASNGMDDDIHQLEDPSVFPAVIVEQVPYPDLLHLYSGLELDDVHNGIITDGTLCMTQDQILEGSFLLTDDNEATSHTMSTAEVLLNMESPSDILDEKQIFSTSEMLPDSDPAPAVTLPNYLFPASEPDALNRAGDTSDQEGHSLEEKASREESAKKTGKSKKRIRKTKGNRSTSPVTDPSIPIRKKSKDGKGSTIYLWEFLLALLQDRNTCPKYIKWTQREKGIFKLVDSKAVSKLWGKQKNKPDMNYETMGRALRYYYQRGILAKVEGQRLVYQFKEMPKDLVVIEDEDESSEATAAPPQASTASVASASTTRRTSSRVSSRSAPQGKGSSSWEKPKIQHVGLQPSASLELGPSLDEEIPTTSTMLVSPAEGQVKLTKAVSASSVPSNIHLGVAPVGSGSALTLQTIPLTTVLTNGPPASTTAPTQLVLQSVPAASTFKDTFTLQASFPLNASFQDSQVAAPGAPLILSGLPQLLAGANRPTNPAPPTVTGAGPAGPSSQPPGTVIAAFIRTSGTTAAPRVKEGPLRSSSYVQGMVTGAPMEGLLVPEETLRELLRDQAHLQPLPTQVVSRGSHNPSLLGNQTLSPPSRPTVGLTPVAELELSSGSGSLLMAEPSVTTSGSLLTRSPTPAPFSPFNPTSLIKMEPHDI
sequence,measurement,setting,value
GCTCGT,binding signal,FLI1,"1.19 fold enrichment (6-mer frequency, TF over GST control)"
same,binding signal,ELK1,"1.16 fold enrichment (6-mer frequency, TF over GST control)"
same,binding signal,GABPA,"1.26 fold enrichment (6-mer frequency, TF over GST control)"
same,binding signal,ERG,"1.12 fold enrichment (6-mer frequency, TF over GST control)"
same,binding signal,ELF1,"1.15 fold enrichment (6-mer frequency, TF over GST control)"
same,binding signal,EHF,"1.14 fold enrichment (6-mer frequency, TF over GST control)"
same,binding signal,SPI1,"1.12 fold enrichment (6-mer frequency, TF over GST control)"
same,binding signal,SPIB,"1.16 fold enrichment (6-mer frequency, TF over GST control)"
same,binding signal,FEV,"1.06 fold enrichment (6-mer frequency, TF over GST control)"
same,binding signal,ETV5,"1.17 fold enrichment (6-mer frequency, TF over GST control)"
same,binding signal,HSF1,"1.07 fold enrichment (6-mer frequency, TF over GST control)"
same,binding signal,SPIC,"1.14 fold enrichment (6-mer frequency, TF over GST control)"
same,binding signal,ELF4,"1.24 fold enrichment (6-mer frequency, TF over GST control)"
same,binding signal,ELK4,"1.11 fold enrichment (6-mer frequency, TF over GST control)"
same,binding signal,ETV2,"1.29 fold enrichment (6-mer frequency, TF over GST control)"
same,binding signal,ELF3,"1.16 fold enrichment (6-mer frequency, TF over GST control)"
same,binding signal,ETV1,"1.15 fold enrichment (6-mer frequency, TF over GST control)"
